Screening data: PubChem BioAssay, several laboratories
In the library only some 13% were active in any assay of this set; here they are far more common.
Lmaj promast – reduces viability of Leishmania major promastigotes | AID 1063 | 9% of 200,000 active | inhibition, % at 10 µM | resazurin fluorescence viability; in the data active means inhibition above about 50%;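 further: promastigotes grown with compound for 44 hours at 28 °C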
WT yeast gro inh – growth inhibition of WT yeast, mitochondrial fusion screen | mitochondrial fusion phenotypic screen, WT strain | inhibition, % at 10 µM | 2.1% of 190,000 active; in the data active means inhibition above about 58%; tested in S. cerevisiae
RAM network inh – blocks the yeast RAM network; S. cerevisiae dse1pr::URA3 reporter, 5-FOA growth OD615, 2 d; analog-sensitive cbk1-as2 kinase mutant strain; inhibition, % at 50 µM; 1.8% of 190,000 active;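 active means inhibition above a set limit, 3 SD over mean compound inhibition, cut at about 8.4% in these data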;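 further: 0% = DMSO-only wells with no growth and 100% = 10 µM 1-NA-PP1 full growth; inhibition rescues growth on 5-FOA so higher OD means more RAM inhibition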
CHOP inh – inhibitors of CHOP induction in ER stress response; CHO-K1 CHOP-promoter luciferase, tunicamycin-induced, 15-18 h; 3.8% of 220,000 active; inhibition, % at 10 µM; AID 2732;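 active means compounds that reduced the stress-induced luciferase reporter signal by more than about 70% of percent inhibition, limit read from the data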;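 further: 0% = tunicamycin plus vehicle and 100% = wells without tunicamycin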
Active calls of the source: *; · = no result shown.

SMILES	Lmaj promast	WT yeast gro inh	RAM network inh	CHOP inh
COc1ccc(NC(=O)c2nc[nH]c2C(=O)N[C@@H](CC(C)C)C(=O)OC(C)(C)C)cc1	·	·	·	76*
Cc1ccc(NC(=O)Cc2c[nH]c3ccccc23)cc1S(=O)(=O)N1CCCCCC1	92*	-3	3	15
COC(=O)C1=C(C)NC(C)=C(C(=O)OC)C1c1ccccc1OCc1c(C)no[n+]1[O-]	37	5	3	3
NC(=S)N/N=C\c1ccc(-c2cccc(Cl)c2Cl)o1	100*	31	3	36
CC1=NC(Nc2nc(C)c3ccccc3n2)=NC(C)(C)C1	98*	24	1	24
CCc1ccc(OCC(=O)N/N=C(\C)c2ccc(OC(F)F)cc2)cc1	69*	13	2	78*
COc1ccccc1NC(=O)N1C2CCCC1CC(NC(=O)c1ccccc1)C2 (stereo unspecified)	-5	8	2	-2
CCOc1cc(C(=O)OC(C)C(=O)Nc2ncc(Cl)cc2Cl)ccc1OCC(=O)N1CCOCC1 (stereo unspecified)	73*	12	1	25
COC(=O)Cn1nnc(N2CCOCC2)n1	·	·	·	-19
CC(C)S(=O)(=O)c1csc(NC(=O)Nc2cccc([N+](=O)[O-])c2)c1Cl	·	·	·	-13
Fc1ccc(NC(=S)NC2CC3CCCC(C2)N3Cc2cccs2)cc1 (stereo unspecified)	94*	1	2	-18
Cc1cc2nc(Sc3c([N+](=O)[O-])nc(C)n3Cc3ccccc3)[nH]c2cc1C	93*	28	0	-97
O=C1NCCn2ccc(=O)cc21	·	·	·	12
COc1ccc(C(=O)Cn2c(Cl)nc3c2c(=O)n(C)c(=O)n3C)cc1	·	·	·	24
Cc1ccc(C2=Nc3ccc(Br)cc3C(c3ccncc3)=NN2)cc1	85*	14	2	31
Cc1ccc(/C=C/C(=O)O)cc1S(=O)(=O)NC1CCS(=O)(=O)C1 (stereo unspecified)	-8	-6	2	-4
S=C(NCCN1CCOCC1)NC1CCCC1	-1	0	-1	-3
CNS(=O)(=O)c1cnccc1N1CCN(c2cccc(Cl)c2)CC1	100*	1	2	28
CCN1CCN(c2cc(C)c3cc(NC(=S)NCCCN4CCc5ccccc5C4)ccc3n2)CC1	100*	-7	-1	1
N#C/C(=N\Nc1ccccc1)C(=N)N1CCCCCC1	·	·	·	-22
CCOc1ccc(CN2CCN(Cc3cnc(-c4ccccc4)s3)CC2CCO)cc1 (stereo unspecified)	86*	-2	1	14
CC(C)N1CSC(=S)N(Cc2ccccc2)C1	75*	23	-1	24
CC(C)c1nnc(NC(=O)CCC(=O)NC2CCCc3ccccc32)s1 (stereo unspecified)	2	-3	1	-28
CCN1CCCC1CNC(=O)C(=O)NC(C)c1ccccc1 (stereo unspecified)	-2	-15	1	-26
CNC(=S)N1N=C(c2ccc(Br)cc2)CC1c1ccc(Br)cc1 (stereo unspecified)	100*	7	6	35
SMILES	Lmaj promast	WT yeast gro inh	RAM network inh	CHOP inh
CC(C)(C)c1ccc(CN2C3=NCCCN3c3ccccc32)cc1	100*	20	1	27
COC(=O)COc1ccccc1/C=C1/NC(=O)NC1=O	53*	8	2	6
Cc1ccc(/C=N/NC(=O)c2ccncc2)s1	·	·	·	-2
CCOC(=O)CC1C(=O)NCCN1C1CCCC1 (stereo unspecified)	-3	14	1	-22
CCn1c(SCC(=O)NCc2ccccc2)nnc1-c1c[nH]c2ccccc12	10	8	2	36
O=S(=O)(N1CCCCC1)N1CCN(c2cc(Cl)ccc2Cl)CC1	-1	74*	5	11
COC(=O)c1c(NC(C)=O)sc(C(=O)Nc2ccccc2)c1C	-1	-5	4	-31
CC(C)(C)C1CCc2c(C(=O)N/N=C/c3cccs3)csc2C1 (stereo unspecified)	96*	56	2	7
COc1ccc(NC(=O)C(=O)N2N=C3CCCCC3C2(O)C(F)(F)F)cc1 (stereo unspecified)	-4	-13	1	6
Cc1ccc(-n2c(SCc3ccc(C#N)cc3)nnc2-c2ccccn2)cc1	-1	-8	2	29
c1ccc(C(c2nnnn2C2CCCC2)N2CCN(c3nc4ccccc4s3)CC2)cc1 (stereo unspecified)	95*	39	6	21
COCCn1c(N)c(N(Cc2ccccc2)C(=O)c2cc3ccccc3o2)c(=O)[nH]c1=O	4	-2	2	-6
Cc1ccnc(NC(c2ccccn2)c2c(C)[nH]c3ccccc23)c1 (stereo unspecified)	74*	-6	2	-60
COc1cc(OC)cc(-c2nnc(Sc3ccc(C=O)cc3[N+](=O)[O-])o2)c1	52*	-9	6	14
C/C(=N\NC(=O)CNc1cccc(Cl)c1C)C1CC1	-5	-5	0	-2
CC(C)(C)NC(=O)C1CCN(S(=O)(=O)c2cccc(C(F)(F)F)c2)CC1	2	10	-1	6
COc1ccc2oc(=O)c(/C(C)=N/NC(=O)c3ccncc3)cc2c1	-7	-3	1	6
CN1C=CC(=CC=C2C=CC(=O)C=C2)C=C1	·	·	·	6
c1ccc2c(c1)nc(NCc1ccc3c(c1)OCO3)n2CCN1CCOCC1	3	-1	2	-9
Cc1cc(C(=O)CSc2ccc(F)cc2)cc(C)c1OC(=S)N(C)C	24	16	8.8*	10
Cc1cccc(NC(=O)CSc2ccc(-c3ccco3)nn2)c1	19	5	3	10
CC(=O)CCc1oc2ccc([N+](=O)[O-])cc2c1-c1ccc(C)o1	0	27	4	16
CN1CC(c2ccc(C#N)cc2)C2(COc3ccccc3C2=O)C12C(=O)Nc1ccccc12 (stereo unspecified)	90*	35	0	36
CC(C)(C)c1ccc(OCC(=O)NNC(=S)NC(=O)c2ccccc2[N+](=O)[O-])c(Br)c1	-3	38	2	25
Cc1cc(NC(=O)Cn2c(C)nc3ccccc3c2=O)ccc1Br	-5	10	-1	35
O=[N+]([O-])c1cc(CN2CCC(O)CC2)ccc1Cl	-1	-7	2	25
O=C(NCc1ccccn1)c1cccc(NS(=O)(=O)c2ccccc2F)c1	2	-28	1	-4
COc1cc(C2NC(=O)NC3=C2C(=O)OC3)cc(OC)c1OC (stereo unspecified)	·	·	·	-21
CCCOc1ccccc1NC(=O)/C=C/C(N)=O	101*	51	3	-92
